Several values for one entry are separate records, joined by “and”; a condition that tells them apart may be missing. Equal values may be shown once. Some structures have more than one record in an assay (separate samples or runs), and their calls can disagree. Activity calls are given as the source filed them.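 Rule for the calls, unless noted: active = inhibition at or above 50% relative to wild type and mutant plate controls; inactive = inhibition below 50%.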
Tests used:
[1] = inhibitors of TNFa-induced NFkB p65 translocation, primary screen, imaging, HUVEC, MLSMR starter and 10KST1 sets (AID 438;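 active = inhibition above 20% together with a positive visual image hit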;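 note: compound added about 3h40 before a 20 min TNFalpha stimulation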;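 for inhibition: signal is the nuclear over cytoplasmic p65 intensity ratio per well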); settings: HUVEC TNFa-induced p65 nuclear translocation; cell count: measured here: nuclei count (cytotoxicity indicator), at 2.08 µM; inhibition: at 2 µM, stronger effect = higher value, 0% TNFa-plus-vehicle, 100% no-TNFa wells
[2] = reduction of polyQ htt aggregates in cells – imaging, exon1htt(103Q)mCFP cells, high-content imaging, primary screen (AID 483;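 active = visual image review flags a hit and inhibition of aggregation exceeds 20%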;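 note: compound exposure lasted 3 days before fixation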;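 for nuclei count: percent of the per-plate median nuclei count of sample wells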); settings: exon1htt(103Q)mCFP cell line, aggregate imaging, at 2 µM; inhibition of aggregation: stronger effect = higher value; nuclei count: measured here: cell count, toxicity
[3] = endothelial E-selectin expression blockers – imaging, HUVEC, immunofluorescence, MLSMR starter and 10KST1 sets, primary screen (AID 487;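 active = visually confirmed hit in the image check and inhibition above 20%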;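 for inhibition: signal is fraction of cell area covered by stained E-selectin grains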;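 for nuclei count: 100% = median nuclei count of all wells on the same plate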); settings: HUVEC TNFalpha-induced E-selectin immunofluorescence imaging, at 2 µM; inhibition: stronger effect = higher value; nuclei count: measured here: cell number, toxicity
[4] = Primary imaging screen for DUSP6 inhibitors that restore phospho-Erk in transfected HeLa cells, chemical complementation (AID 609;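 active = compounds giving at least 50% inhibition in the cell-based MKP-3 phosphatase rescue imaging test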;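 for inhibition: phospho-Erk level distribution per well compared with pooled transfected vehicle control wells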); settings: HeLa MKP-3 transfected, phospho-Erk imaging KS statistic, at 10 µM, cells stimulated with TPA for 15 min
[5] = molecular target: Dual specificity protein phosphatase 6 (Homo sapiens) (UniProt Q16828); test: as above; settings: HeLa MKP-3 transfected, phospho-Erk imaging KS statistic; at 10 µM; stronger effect = higher value; cells stimulated with TPA for 15 min
[6] = molecular target: Voltage-gated potassium channel subunit beta-2 (Rattus norvegicus) (UniProt P62483); test: inhibitors of rat Kvbeta2 reductase activity – biochemical, NADPH fluorescence, primary screen (AID 622;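 active = fluorescence slope higher than the sample average by over 3 SD, cut at about -0.22 in these data, passing the limit was not always enough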;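 note: slope of raw intensity against log time taken from 70 to 1610 s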); settings: recombinant KvBeta, 4-cyanobenzaldehyde reduction, at 10 µM, stronger effect = higher value
[7] = molecular target: Voltage-gated potassium channel subunit beta-2 (Rattus norvegicus) (UniProt P62483); test: enhancers of rat Kvbeta2 NADPH turnover – biochemical, NADPH fluorescence, primary screen (AID 623;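 active = NADPH fluorescence slope more negative than the mean of all samples by about 3 SD, 99.7% confidence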;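 note: fluorescence intensity change per second fitted from 20 to 320 s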); settings: Recombinant KvBeta, NADPH fluorescence decrease slope, 10 min; at 10 µM; stronger effect = lower value
[8] = molecular target: Alpha-2C adrenergic receptor (Homo sapiens) (UniProt P18825); test: compounds altering alpha2C-coupled GIRK flux – cell-based, HEK293 alpha2C/GIRK1/2, thallium flux, primary screen (AID 624;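 active = fluorescence slope after compound addition differing from the mean of all screened samples at 99.7% confidence, in either direction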;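 note: slope of fluorescence ratio to pre-addition baseline per second over 15 to 24 s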); settings: thallium flux BTC fluorescence, at 10 µM, actives lie on both sides
[9] = inhibitors of larval lipid processing in zebrafish, primary screen, whole organism, PED6 fluorescence, gall bladder and intestine (AID 686;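 active = a full or partial loss of lipid-probe fluorescence in the fish gall bladder, intestine or both, judged by eye; inactive = no fluorescence loss, or compound toxic to the fish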;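 note: larvae 5 to 7 days old with five fish per well; signal comes from phospholipase A2 cleavage of quenched PED6 carried via bile; overnight exposure to compound and PED6 before scoring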); settings: Zebrafish larvae PED6 lipid processing, fluorescence scoring; screened at 20 µM (by protocol)
[10] = loss of swimming-algae plug formation – whole organism, Chlamydomonas reinhardtii, WT vs cilia-less mutant, absorbance, 96-well, primary screen (AID 463189); settings: Chlamydomonas reinhardtii gravitaxis, OD600 absorbance, 2 days; at 10 µM; stronger effect = higher value;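 note: 0% = wild type cc124 cells in DMSO and 100% = ciliumless bld1 mutant cells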
[11] = blockers of RIG-like receptor reporter activation – cell-based, Sendai virus stimulus, luciferase, 10K MLSCN set, TLR/RLR signaling modifier project, primary screen (AID 602276;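 active = inhibition at or above 50% at 10 µM; inactive = inhibition below 50%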;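 note: firefly luciferase from ISG56 promoter only with Renilla not read in this screen; 0% = Sendai virus plus DMSO and 100% = medium plus DMSO without virus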); settings: HEK293 RL24 IRF3 luciferase reporter, at 10 µM, stronger effect = higher value
[12] = TLR3 IRF3 reporter activation blockers – cell-based, poly I:C stimulus, luciferase, 10K MLSCN set, primary screen (AID 602277;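 active = inhibition of the reporter signal at or above 50%; inactive = inhibition below 50%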); settings: HEK293-TLR3 RL24 IRF3 luciferase reporter, at 10 µM, stronger effect = higher value
[13] = molecular target: Muscarinic acetylcholine receptor M4 (Homo sapiens) (UniProt P08173); test: M4-linked GIRK flux change, two-sided – cell-based, HEK293 M4/GIRK, thallium flux, BTC-AM, M4 allosteric agonist project, primary screen (AID 625;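 active = fluorescence slope after compound addition differing from the mean of all tested samples at 99.7% confidence, mostly higher but some lower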;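 note: thallium influx through GIRK channels coupled to M4 in HEK293 cells with BTC-AM dye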); settings: at 10 µM, actives lie on both sides
[14] = measured here: cell density z-score
[15] = measured here: nuclear c-Myc green intensity z-score
[16] = measured here: nuclear pErk red intensity z-score, stronger effect = higher value

Chain of Alpha-2C adrenergic receptor (Homo sapiens) (P18825 whole entry, looked up): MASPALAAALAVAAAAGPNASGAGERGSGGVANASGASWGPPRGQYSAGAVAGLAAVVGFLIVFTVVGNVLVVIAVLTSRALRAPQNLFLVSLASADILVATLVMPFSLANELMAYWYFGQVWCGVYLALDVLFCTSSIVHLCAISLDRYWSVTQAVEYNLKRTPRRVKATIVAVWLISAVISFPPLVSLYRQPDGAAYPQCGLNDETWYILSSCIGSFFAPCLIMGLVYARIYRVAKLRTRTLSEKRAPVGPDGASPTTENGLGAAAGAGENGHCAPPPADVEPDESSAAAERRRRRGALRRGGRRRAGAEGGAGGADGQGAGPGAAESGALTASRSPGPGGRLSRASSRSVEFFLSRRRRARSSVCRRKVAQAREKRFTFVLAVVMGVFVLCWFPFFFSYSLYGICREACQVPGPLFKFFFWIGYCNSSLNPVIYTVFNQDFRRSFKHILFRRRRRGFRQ
Chain of Dual specificity protein phosphatase 6 (Homo sapiens) (Q16828 whole entry, looked up): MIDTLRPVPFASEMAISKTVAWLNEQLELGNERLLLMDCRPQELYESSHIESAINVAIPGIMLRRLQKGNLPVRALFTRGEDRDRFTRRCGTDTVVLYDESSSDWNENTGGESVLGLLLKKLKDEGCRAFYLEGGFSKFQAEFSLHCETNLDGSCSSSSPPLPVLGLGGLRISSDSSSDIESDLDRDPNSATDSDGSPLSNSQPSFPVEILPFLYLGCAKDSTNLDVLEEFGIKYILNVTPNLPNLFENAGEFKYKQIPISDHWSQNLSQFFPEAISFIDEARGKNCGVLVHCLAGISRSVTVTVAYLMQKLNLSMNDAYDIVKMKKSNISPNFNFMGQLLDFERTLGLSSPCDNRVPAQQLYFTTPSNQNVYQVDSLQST
Chain of Voltage-gated potassium channel subunit beta-2 (Rattus norvegicus) (P62483 whole entry, looked up): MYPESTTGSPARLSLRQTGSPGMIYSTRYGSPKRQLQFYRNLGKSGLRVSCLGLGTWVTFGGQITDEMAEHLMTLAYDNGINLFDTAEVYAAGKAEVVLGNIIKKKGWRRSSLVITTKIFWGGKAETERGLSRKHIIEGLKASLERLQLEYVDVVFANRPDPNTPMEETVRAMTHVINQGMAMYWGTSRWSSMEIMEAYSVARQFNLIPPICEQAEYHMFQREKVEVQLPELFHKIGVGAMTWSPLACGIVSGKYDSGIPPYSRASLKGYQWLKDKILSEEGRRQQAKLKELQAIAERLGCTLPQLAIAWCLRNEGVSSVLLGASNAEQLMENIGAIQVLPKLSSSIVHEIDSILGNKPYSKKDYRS
Chain of Muscarinic acetylcholine receptor M4 (Homo sapiens) (P08173 whole entry, looked up): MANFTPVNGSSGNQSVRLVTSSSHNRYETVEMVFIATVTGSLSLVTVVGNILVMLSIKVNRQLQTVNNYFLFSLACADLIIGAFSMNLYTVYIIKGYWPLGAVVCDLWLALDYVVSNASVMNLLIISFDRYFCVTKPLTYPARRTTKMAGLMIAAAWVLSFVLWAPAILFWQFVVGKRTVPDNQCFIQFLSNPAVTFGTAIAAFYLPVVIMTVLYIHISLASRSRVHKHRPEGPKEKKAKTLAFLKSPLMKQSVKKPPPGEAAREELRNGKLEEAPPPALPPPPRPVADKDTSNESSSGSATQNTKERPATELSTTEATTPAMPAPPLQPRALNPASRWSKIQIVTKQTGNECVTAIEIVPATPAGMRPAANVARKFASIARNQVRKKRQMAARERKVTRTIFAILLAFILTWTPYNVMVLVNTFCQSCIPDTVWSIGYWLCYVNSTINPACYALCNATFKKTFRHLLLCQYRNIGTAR

SMILES | cell count [1] | inhibition [1] | inhibition of aggregation [2] | nuclei count [2] | inhibition [3] | nuclei count [3] | z-score [4, 14] | z-score [4, 15] | z-score [4, 16] | inhibition [5] | fluorescence slope [6] | NADPH fluorescence slope [7] | slope [8] | outcome [9] | inhibition [10] | inhibition [11] | inhibition [12] | fluorescence slope [13]
Cc1cc(NC(=O)C2=C(O)c3ccccc3S(=O)(=O)N2C)no1 | 693 | -7.5% (inactive) | 9.1% (inactive) | 108% | -39.3% (inactive) | 120% | 0.515 | 0.415 | 0.569 | 7.39% (inactive) | -0.538 (inactive) | -2.2e-05 (inactive) | 0.00444 (inactive) | inactive | -6.68% (inactive) | 12.9% (inactive) | 25.5% (inactive) | –
CN1CCN(CCCN2c3ccccc3Sc3ccc(C(F)(F)F)cc32)CC1 | 613 | 4.1% (inactive) | -9.7% (inactive) | 101% | -23.1% (inactive) | 121% | 0.592 | 0.844 | 1.24 | -5.24% (inactive) | -0.437 (inactive) | -1.6e-05 (inactive) | 0.00437 (inactive) | inactive | 35.7% (inactive) and 164% (active) | 18.2% (inactive) | 40.2% (inactive) | –
CCSc1nc(N)c(C#N)c(-c2ccccc2Cl)c1C#N | 494 | -3.2% (inactive) | 25.1% (inactive) | 71.7% | -29% (inactive) | 107% | -2.31 | 3.1 | 0.136 | -5.89% (inactive) | -0.473 (inactive) | -0.000189 (inactive) | 0.00512 (inactive) | inactive | -6.34% (inactive) | -0.977% (inactive) | 7.05% (inactive) | –
Cc1ccc(C)c(OCCCC(C)(C)C(=O)O)c1 | 624 | -1.4% (inactive) | 26.1% (inactive) | 107% | -52.3% (inactive) | 122% | 0.389 | 0.0218 | 0.246 | 7.39% (inactive) | -0.536 (inactive) | -3.5e-05 (inactive) | 0.00591 (inactive) | inactive | 36% (inactive) | 17.7% (inactive) | 39.7% (inactive) | –
CN1CCC(=C2c3ccccc3C=Cc3ccccc32)CC1 | 599 | -6% (inactive) | -5.2% (inactive) | 104% | -80% (inactive) | 131% | 0.654 | 1.45 | -1.1 | 9.37% (inactive) | -0.438 (inactive) | -6.6e-05 (inactive) | 0.00408 (inactive) | inactive; toxic | 12% (inactive) and 38.6% (inactive) | 18.4% (inactive) | 46.7% (inactive) | –
COc1cc(/C=N/n2c(C)nnc2C)cc(OC)c1OC | 454 | -5.9% (inactive) | 3.2% (inactive) | 109% | -27.1% (inactive) | 92.1% | 0.126 | -0.553 | -1.17 | -1.75% (inactive) | -0.395 (inactive) | -3.1e-06 (inactive) | 0.00638 (inactive) | inactive | 23.6% (inactive) | 14% (inactive) | 13.7% (inactive) | –
O=C(O)CC1SC(=Nc2cccc(C(F)(F)F)c2)NC1=O (stereo not drawn) | 447 | -2.2% (inactive) | 3.4% (inactive) | 95.3% | -42.6% (inactive) | 105% | -0.141 | 1.56 | 0.654 | 3.42% (inactive) | -0.448 (inactive) | 1.4e-05 (inactive) | 0.0048 (inactive) | inactive | 34.2% (inactive) | 19.6% (inactive) | 19.9% (inactive) | –
Cc1cc(N2CCN(C3CCCC3)CC2)n2c(nc3ccccc32)c1C#N | 582 | -4.5% (inactive) | 36.4% (active) | 57.7% | 6.5% (inactive) | 110% | 1.58 | 0.862 | -0.0668 | 17.8% (inactive) | -0.33 (inactive) | -3.1e-05 (inactive) | 0.00579 (inactive) | inactive | -3.52% (inactive) | 24.6% (inactive) | 39% (inactive) | –
Cc1ccc(-n2c(N)c(C(N)=O)sc2=S)cc1 | 560 | -7.1% (inactive) | -1.4% (inactive) | 104% | -12.7% (inactive) | 146% | -0.361 | -1.13 | 1.48 | -1.98% (inactive) | -0.427 (inactive) | -2.9e-05 (inactive) | 0.00443 (inactive) | inactive | 21.1% (inactive) | 2.77% (inactive) | 15.4% (inactive) | 0.00756 (inactive)
CCCSc1ccc2nc(NC(=O)OC)[nH]c2c1 | 574 | 3% (inactive) | -22.3% (inactive) | 15.7% | -115% (inactive) | 123% | 0.0938 | 0.921 | 0.811 | -5.24% (inactive) | -0.486 (inactive) | -8.1e-05 (inactive) | 0.00562 (inactive) | inactive | -13.8% (inactive) | 26.9% (inactive) | -19.4% (inactive) | –
Cc1nn(C)cc1C1C2=C(CC(C)(C)CC2=O)OC2=C1C(=O)CC(C)(C)C2 | 616 | -2.2% (inactive) | 2.2% (inactive) | 108% | -77.9% (inactive) | 140% | 0.812 | 0.307 | -0.678 | 2.46% (inactive) | -0.337 (inactive) | -6.9e-06 (inactive) | 0.00477 (inactive) | inactive | 1.65% (inactive) | 10.6% (inactive) | 18% (inactive) | –
